For 11 compounds, outcome results are on record in PubChem BioAssay (NCATS).

Records with an inconclusive call do not appear. Calls of active or inactive are those of the source. The call rests on the fitted dose curve.

In the experiment the target is Vitamin D3 receptor (Homo sapiens) (UniProt P11473). The experiment in a line: qHTS assay for small molecule agonists of vitamin D receptor signaling (AID 588543). To be noted: HEK293T VDR-UAS-bla, beta-lactamase ratio, 16 h; series mostly up to 76.8 µM. From the text: NIH Chemical Genomics Center [NCGC]
Sequence of Vitamin D3 receptor (Homo sapiens) (P11473 whole entry, looked up): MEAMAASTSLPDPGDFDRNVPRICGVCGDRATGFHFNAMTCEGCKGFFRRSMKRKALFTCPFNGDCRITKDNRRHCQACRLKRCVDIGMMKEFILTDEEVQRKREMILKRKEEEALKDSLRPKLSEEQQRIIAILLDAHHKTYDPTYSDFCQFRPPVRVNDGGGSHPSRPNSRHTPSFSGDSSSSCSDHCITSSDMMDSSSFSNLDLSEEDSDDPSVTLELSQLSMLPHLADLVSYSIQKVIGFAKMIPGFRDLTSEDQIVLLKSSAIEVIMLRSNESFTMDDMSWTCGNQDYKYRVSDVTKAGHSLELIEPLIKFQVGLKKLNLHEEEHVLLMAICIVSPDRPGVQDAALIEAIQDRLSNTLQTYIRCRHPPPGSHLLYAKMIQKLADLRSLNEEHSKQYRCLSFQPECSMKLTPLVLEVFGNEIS
U.S. Environmental Protection Agency [EPA]
National Institutes of Environmental Health Sciences [NIEHS]
National Toxicology Program [NTP]
The Vitamin D receptor (VDR) is a member of nuclear hormone receptor superfamily and it plays a critical role in calcium homeostasis and bone metabolism. It plays a role in inducing cell differentiation, inhibiting cell growth and in thrombogenicity. So, VDR that mediates these effects represents a pharmacological target in prevention and treatment of hyperproliferative malignancies, such as cancer and psoriasis, cardiovascular, immunological, inflammatory and renal diseases etc.
NCGC Assay Protocol Summary
Using a beta-lactamase reporter-gene under control of Vitamin D receptor (VDR) response element, a cell-based assay [GeneBLAzer (VDR -UAS-bla assay developed by Invitrogen] was used to measure VDR ligands signaling. GeneBLAzer VDR -UAS-bla HEK293T cells were used with assay medium containing 2% charcoal-stripped FBS. The assay was performed in clear bottom black Greiner 1536-well plates. 1-alpha,25-Dihydroxy vitaminD3 was used as a positive control in the screen. Library compounds were measured for their ability to stimulate the reporter gene activity. Compounds were screened in a titration series in 1536-well format. The fluorescence intensity (405 nm excitation, 460/530 nm emission) was measured using an EnVision plate reader. Data was normalized relative to 1-alpha,25-Dihydroxy vitaminD3 control (50 nM, 100%) and DMSO only wells (basal, 0%). Concentration-response titration points for each compound were fitted to the Hill equation yielding concentrations of half-maximal stimulation (EC50) and maximal response (efficacy) values.
qHTS protocol for VDR beta-lactamase assay in agonist mode
[Step] [Parameter] [Value] [Description]
1. Reagent; 6 uL; 2000 cells/well
2. Incubation; 37 C for 5 hrs
4. Controls (1-alpha,25-Dihydroxy vitaminD3); 23 nL,
- Final concentrations of 50 nM and 15 nM in two columns
5. Incubation; 37 C for 16 hrs
6. Detection reagent; 1 uL of CCF4-dye
7. Incubation; RT for 2 hrs
8. Detection; Fluorescence; Envision plate reader
As to `CC(=O)[C@@]1(O)CC[C@H]2[C@@H]3CCC4=CC(=O)CC[C@]4(C)[C@H]3CC[C@@]21C`, the result was inactive. With `O=c1[nH]c(=O)n([C@H]2C[C@H](O)[C@@H](CO)O2)cc1Br`, the outcome was inactive. In the case of `CN=C(NC#N)NCCSCc1nc[nH]c1C`, the outcome was inactive. Then `C[C@]12C=CC(=O)C=C1CC[C@H]1[C@@H]3C[C@@H](O)[C@](O)(C(=O)CO)[C@@]3(C)C[C@H](O)[C@@]12F`, with “inactive”; and `O=C(O)CCCCCCCC(=O)O`, with “inactive”. Then `Cc1ccc(S(=O)(=O)NC(=O)NN2CCCCCC2)cc1`, with “inactive”; and `Nc1ncn([C@@H]2O[C@H](CO)[C@@H](O)[C@H]2O)c(=O)n1`, with “inactive”; and `COc1cc(Cc2cnc(N)nc2N)cc(OC)c1OC`, with “inactive”. Then `CC(C)(Oc1ccc(CCNC(=O)c2ccc(Cl)cc2)cc1)C(=O)O`, with “inactive”; and `C[C@]12CCC(=O)C=C1CC[C@@H]1[C@@H]2C(=O)C[C@@]2(C)[C@H]1CC[C@]2(O)C(=O)CO`, with “inactive”; and `CCCCNC(=O)NS(=O)(=O)c1ccc(C)cc1`, with “inactive”.
